As a reminder, the viability is a per cent measure of how many cells are alive, often set against a control. Usually inhibition stands for the drop in the measured response relative to a control, in per cent.

Records with an inconclusive call do not appear. Activity calls are given as the source filed them. Unless noted, how the calls were made is not given here.

In assay [1] the target is ATP-dependent translocase ABCB1 (Homo sapiens) (UniProt P08183). The experiment in a line: P-glycoprotein substrate transport blockade – cell-based (AID 377; in the data active means fluorescence slope change above about 50%). To be noted: MDR1-expressing cells, fluorescent substrate accumulation slope; stronger effect = higher value; concentration not given here.
Assay [2] can be described thus: P. berghei load reduction in hepatocytes – cell-based, HepG2, luciferase luminescence, HepG2 viability, primary screen (AID 624349; in the data active means parasite load remaining mostly below about 12%, no sharp cut-off; inactive means mostly above about 10%;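 further: 100% = mean of DMSO negative control wells on the same plate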). To be noted: P. berghei liver stage in HepG2, luciferase luminescence, concentration not given here; parasite load remaining: stronger effect = lower value; viability: measured here: HepG2 viability without parasites.
A short description of assay [3]: compounds altering viability of human ES cells (AID 493140).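 Further: cells exposed to compounds for four days before counting.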 Conditions: human embryonic stem cell survival screen; stronger effect = higher value.
The nature of assay [4]: compounds altering circadian rhythm period length – cell-based, LOPAC library, luminescence reporter (AID 2774).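 Further: values are relative to mean of DMSO wells on each plate.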 To be noted: circadian reporter cells, at 7 µM, actives lie on both sides.
Assay [5] relates to Hepatitis C virus NS3 helicase. The experiment in a line: blockers of NS3h binding to ssDNA – biochemical, fluorescence polarization, LOPAC1280 library, primary screen (AID 687035; in the data active means inhibition above about 37%). Conditions: Purified HCV NS3 helicase, Cy5-dT15 ssDNA binding fluorescence polarization; stronger effect = higher value; concentration not given here. In general terms: Polarisation of emitted light reports the rotation of a fluorescent probe.

A short description of assay [6]: compounds altering Cy5-DNA-NS3h complex signal – biochemical, LOPAC1280, artefact control for HCV NS3 helicase inhibitor project (AID 687037). Conditions: Cy5-DNA-NS3h complex fluorescence interference counterscreen.
Assay [7] can be described thus: liver-stage malaria parasite load reduction – cell-based, known kinase inhibitor set, luminescence, hepatoma host viability (AID 624392).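 Further: infected cells incubated roughly two days before readout.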 To be noted: Plasmodium liver stage in hepatoma cells, luciferase luminescence, concentration not given here; liver cell % of control: measured here: host liver cell viability; parasite % of control: stronger effect = lower value.

ATP-dependent translocase ABCB1 (Homo sapiens), sequence (P08183 whole entry, looked up): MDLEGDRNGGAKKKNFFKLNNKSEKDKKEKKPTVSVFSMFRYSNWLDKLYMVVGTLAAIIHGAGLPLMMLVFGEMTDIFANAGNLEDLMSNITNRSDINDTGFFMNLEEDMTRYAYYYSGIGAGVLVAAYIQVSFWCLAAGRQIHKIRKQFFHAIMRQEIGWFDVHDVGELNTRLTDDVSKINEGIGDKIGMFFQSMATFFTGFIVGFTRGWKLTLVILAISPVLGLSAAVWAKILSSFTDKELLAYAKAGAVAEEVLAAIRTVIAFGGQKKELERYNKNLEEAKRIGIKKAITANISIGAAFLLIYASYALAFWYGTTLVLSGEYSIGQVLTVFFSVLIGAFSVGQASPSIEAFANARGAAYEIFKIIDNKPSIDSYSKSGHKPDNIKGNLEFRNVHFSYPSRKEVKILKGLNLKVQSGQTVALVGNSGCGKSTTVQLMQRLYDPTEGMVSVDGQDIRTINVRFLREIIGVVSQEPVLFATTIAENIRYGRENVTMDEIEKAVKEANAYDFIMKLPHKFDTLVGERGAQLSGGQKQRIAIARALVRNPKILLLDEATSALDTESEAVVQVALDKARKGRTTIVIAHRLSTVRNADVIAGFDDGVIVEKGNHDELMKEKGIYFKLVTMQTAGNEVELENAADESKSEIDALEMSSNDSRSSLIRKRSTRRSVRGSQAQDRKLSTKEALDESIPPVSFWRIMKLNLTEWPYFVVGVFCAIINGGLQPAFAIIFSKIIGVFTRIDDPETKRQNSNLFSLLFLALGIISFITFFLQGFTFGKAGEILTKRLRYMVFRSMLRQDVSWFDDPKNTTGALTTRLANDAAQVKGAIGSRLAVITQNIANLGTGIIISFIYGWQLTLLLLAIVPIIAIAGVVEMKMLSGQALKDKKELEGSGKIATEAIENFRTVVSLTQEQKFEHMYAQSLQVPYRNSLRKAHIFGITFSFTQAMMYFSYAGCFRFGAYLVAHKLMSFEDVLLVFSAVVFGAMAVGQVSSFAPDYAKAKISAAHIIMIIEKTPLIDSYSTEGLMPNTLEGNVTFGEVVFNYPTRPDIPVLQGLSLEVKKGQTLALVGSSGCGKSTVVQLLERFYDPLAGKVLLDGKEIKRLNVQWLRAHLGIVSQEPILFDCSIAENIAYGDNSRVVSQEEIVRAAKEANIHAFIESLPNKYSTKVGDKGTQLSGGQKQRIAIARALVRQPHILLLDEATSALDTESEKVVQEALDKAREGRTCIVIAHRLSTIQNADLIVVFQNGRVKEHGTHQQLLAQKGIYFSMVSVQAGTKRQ

In the case of `C[C@@H]1CCC2[C@H](C)C3CC[C@@]4(O)[C@@H]5CC(=O)[C@H]6CC(=O)CC[C@]6(C)C5C[C@H]4[C@@H]3CN2C1` (some centres undefined), the fluorescence slope change in assay [1] is 16.8% (inactive).

Turning to `CC[C@H](CO)NC(=O)[C@@H]1C=C2c3cccc4[nH]cc(c34)C[C@H]2N(C)C1`, the fluorescence slope change in assay [1] is 0.6% (inactive). Moreover, in assay [2], the parasite load remaining is 67.8% (inactive) and the viability amounted to 73.1%.

Take `NCCC(O)C(=O)NC1CC(N)C(OC2OC(CN)C(O)[C@H](O)[C@@H]2N)[C@H](OC2O[C@H](CO)[C@@H](O)[C@@H]2O)[C@@H]1O` (some centres undefined): the fluorescence slope change in assay [1] was 51.6% (active). Further, in assay [3], the survival is 4.17 (inactive).

`N#CC(C#N)=Cc1cc(O)c(O)c([N+](=O)[O-])c1`: the survival in assay [3] was 100 (inactive).

Take `CCOC(=O)NC1=C(N2CC2)C(=O)C(NC(=O)OCC)=C(N2CC2)C1=O`: the fluorescence slope change in assay [1] was 17.2% (inactive).

For `CN1CCC2=C[C@@H](O)C3OC(=O)c4cc5c(cc4C3[C@H]21)OCO5` (some centres undefined), in assay [1], the fluorescence slope change was 1.8% (inactive). Moreover, the survival in assay [3] was 6.42 (inactive).

As for `C=C[C@@H]1CN2CCC1C[C@@H]2[C@@H](O)c1ccnc2ccccc12` (some centres undefined), the fluorescence slope change in assay [1] is 13.4% (inactive).

Consider `C=C[C@]12CN(C)C3C4COC(CC41)[C@]1(C(=O)Nc4ccccc41)[C@@H]32` (some centres undefined), for which the fluorescence slope change in assay [1] is 13.5% (inactive). In assay [3], the survival is 4 (inactive).

For the molecule `CCN(CC)C(=O)N[C@H]1C=C2c3cccc4[nH]cc(c34)C[C@H]2N(C)C1`, in assay [1], the fluorescence slope change was 136% (active). For the same molecule, the period change in assay [4] is 0.33 h (inactive). The survival in assay [3] was 19.8 (inactive). In addition, in assay [2], the parasite load remaining was 92.5% (inactive) and the viability was 87.9%.

For the molecule `C=C(C)[C@@H]1[C@H]2OC(=O)[C@@H]1[C@]1(O)C[C@H]3O[C@]34C(=O)OC2[C@]14C` (some centres undefined), the fluorescence slope change in assay [1] was 18.3% (inactive). The survival in assay [3] was 4 (inactive).

As for `CCN1C[C@]2(COC)CC[C@H](O)[C@@]34C5C[C@H]6C(OC)C5[C@](O)(C[C@H]6OC)C(O)(C(OC)C23)[C@@H]14` (some centres undefined), the fluorescence slope change in assay [1] is -9.9% (inactive). The survival in assay [3] was 4 (inactive).

Regarding `CO[C@@H]1C=C2CCN(C)[C@@H]2C2c3cc4c(cc3C(=O)OC21)OCO4` (some centres undefined), the fluorescence slope change in assay [1] is 12.6% (inactive). For the same molecule, the survival in assay [3] was 4.75 (inactive).

As to `C#C[C@]1(O)CCC2C3CCC4=CC(=O)CC[C@]4(C)C3CC[C@@]21C` (some centres undefined), the fluorescence slope change in assay [1] was 63.9% (active). Moreover, the survival in assay [3] is 10.7 (inactive). Moreover, in assay [2], the parasite load remaining was 97.8% (inactive) and the viability stood at 86.3%.

`CCN1C[C@]2(C)CC[C@H](O)C34C5C[C@H]6C(O)C5[C@](O)(C[C@@H]6OC)C(CC32)[C@@H]14` (some centres undefined): the fluorescence slope change in assay [1] is -10.1% (inactive). Also, the survival in assay [3] is 6.75 (inactive).

As for `C[C@H](N)[C@@H](O)c1ccc(O)c(O)c1`, the fluorescence slope change in assay [1] is 17.7% (inactive).

For `CCN1C[C@]2(COC)CC[C@H](OC)[C@]34C5C[C@@H]6[C@@H](OC)CC7(OCO[C@]7([C@H]13)[C@@H](O)C24)C5[C@H]6OC` (some centres undefined), the fluorescence slope change in assay [1] was 13% (inactive). The survival in assay [3] was 6.42 (inactive).

`CC[C@@H](C)C(=O)O[C@H]1[C@H](O)[C@H]2[C@@H](CN3C[C@@H](C)CC[C@H]3[C@@]2(C)O)C2C[C@]34O[C@@]5(O)[C@@H](OC(=O)C(C)(O)CC)CC[C@@]3(C)[C@@H]5[C@@H](OC(C)=O)[C@@H](OC(C)=O)[C@H]4[C@@]21O` (some centres undefined): the fluorescence slope change in assay [1] was 24.2% (inactive). Also, the survival in assay [3] is 6.33 (inactive). Further, in assay [2], the parasite load remaining was 72.4% (inactive) and the viability came out at 77.1%.

`CN1[C@@H](C[C@@H](O)c2ccccc2)CCC[C@H]1C[C@H](O)c1ccccc1`: the fluorescence slope change in assay [1] is 85.7% (active).

In the case of `CN1[C@@H]2CCC[C@H]1CC(=O)C2`, the fluorescence slope change in assay [1] was 53.5% (active).

`CCN1C[C@]2(C)CC[C@H](OC)[C@]34C2[C@H](OC(C)=O)C2(OCO[C@@]25CC(OC)C2C[C@]3(O)C5[C@H]2OC)[C@@H]14` (some centres undefined): the survival in assay [3] is 5 (inactive).

For `CC1OC(OC2/C=C/C=C/C=C/C=C/CC/C=C/C=C/[C@H](C)[C@@H](O)[C@@H](C)[C@H](C)OC(=O)CC(O)CC(O)CC(O)CCC(O)C(O)C[C@]3(O)CC(O)C(C(=O)O)C(C2)O3)C(O)C(N)C1O` (some centres undefined), the fluorescence slope change in assay [1] is 108% (active). Further, in assay [3], the survival is 8.92 (inactive). In assay [2], the parasite load remaining is 78.6% (inactive) and the viability turned out to be 74%.

As for `CC(=O)O[C@@H]1CC(O[C@@H]2C(C)OC(O[C@@H]3C(C)OC(OC4CCC5(C)C(CCC6C5CC(O)C5(C)C(C7=CC(=O)OC7)CCC65O)C4)C[C@H]3O)C[C@H]2O)OC(C)[C@H]1OC1OC(CO)[C@@H](O)[C@@H](O)[C@@H]1O` (some centres undefined), the fluorescence slope change in assay [1] is 3% (inactive).

Consider `COC(C)C(O)(C(=O)OCC1=CCN2CC[C@H](O)[C@@H]12)C(C)C` (some centres undefined), for which the fluorescence slope change in assay [1] is 29% (inactive). The survival in assay [3] is 1.33 (inactive).

With `CC(C)C(C(=O)OC(C#N)c1cccc(Oc2ccccc2)c1)c1ccc(Cl)cc1` (centres undefined), the survival in assay [3] was 79 (inactive).

With `C#CC1(O)CC[C@H]2[C@@H]3CCC4=CCCC[C@@H]4[C@H]3CC[C@@]21C` (some centres undefined), in assay [3], the survival was 37.7 (inactive).

Turning to `CCC1C2CC3[C@@H]4N(C)c5ccccc5[C@]45CC(C2[C@H]5O)N3[C@@H]1O` (some centres undefined), the fluorescence slope change in assay [1] was 67.5% (active). For the same molecule, the survival in assay [3] is 5.33 (inactive). Also, in assay [2], the parasite load remaining is 65.3% (inactive) and the viability was 70.7%.

With `CN(C)Cc1c[nH]c2c(OCc3ccccc3)cccc12`, in assay [1], the fluorescence slope change was 61.1% (active).

In the case of `COc1cc2c(cc1O)C1Cc3ccc(OC)c(O)c3CN1CC2` (centres undefined), the fluorescence slope change in assay [1] is 144% (active). Also, in assay [3], the survival was 1.58 (inactive). Also, in assay [2], the parasite load remaining was 63.3% (inactive) and the viability was 69.6%.

`CCCCC[C@@H](/C=C/C=C\CCCCCCCCCC(=O)O)OO`: the survival in assay [3] was 112 (inactive).

As to `CC1(C)C(C=C(Br)Br)C1C(=O)OC(C#N)c1cccc(Oc2ccccc2)c1` (centres undefined), in assay [3], the survival was 82.3 (inactive).

For `NCC1OC(OC2C(N)CC(N)C(O)C2O)C(N)C(O)C1O` (centres undefined), the fluorescence slope change in assay [1] is 14.1% (inactive).

Turning to `C=C(C(=O)OC1CC2[C@@H]3O[C@@H]3[C@@H](C1)N2C)c1ccccc1` (some centres undefined), in assay [1], the fluorescence slope change is 4.6% (inactive).

As for `CN1CCc2cc3c(c4c2C1Cc1ccccc1-4)OCO3` (centres undefined), in assay [1], the fluorescence slope change is 11.3% (inactive).

With `COc1cc(CC(C)N)c(OC)cc1I` (centres undefined), the period change in assay [4] was -0.11 h (inactive). For the same molecule, the inhibition in assay [5] was -3% (inactive). Moreover, the fluorescence ratio (interference) in assay [6] is 1 (inactive).

Take `CC/C=C\C[C@@H](/C=C/C=C\C/C=C\C/C=C\CCCC(=O)O)OO`: the survival in assay [3] was 90.4 (inactive).

As to `CCCn1c(C)c(C(=O)c2ccc3ccccc3c2)c2ccccc21`, in assay [4], the period change was -0.02 h (inactive). Moreover, the inhibition in assay [5] was -4% (inactive). The fluorescence ratio (interference) in assay [6] is 1 (inactive).

In the case of `COc1cc(C(=O)OC2CC3CCC(C2)N3C)ccc1O` (centres undefined), the fluorescence slope change in assay [1] was 5.8% (inactive). Further, in assay [3], the survival is 1.67 (inactive).

As to `C=C1C2C[C@@]3(C4CC5C6(C3C[C@@H]2O)[C@@H](O)CC[C@@]5(C)CN(CC)[C@H]46)[C@@H]1O` (some centres undefined), in assay [1], the fluorescence slope change is 24.6% (inactive). For the same molecule, the survival in assay [3] is 5.92 (inactive).

As to `CCCCCCCCCCCCCCC[C@@H](O)[C@@H](N)COP(=O)(O)O`, in assay [3], the survival was 93.8 (inactive).

With `CN(CC(=O)O)/C(N)=N/P(=O)(O)O`, the fluorescence slope change in assay [1] was 63.4% (active).

Consider `O=C1NC(=O)C(=Cc2ccc(-c3ccc([N+](=O)[O-])cc3)o2)C(=O)N1`, for which, in assay [7], the liver cell % of control stood at 98% and the parasite % of control is 117% (inactive).

`CC(=O)O[C@@H]1CC(O[C@@H]2C(C)OC(O[C@@H]3C(C)OC(OC4CC[C@@]5(C)[C@H](CC[C@]6(C)[C@]5(C)C[C@@H](O)[C@]5(C)[C@@H](C7=CC(=O)OC7)CC[C@@]56O)C4)C[C@H]3O)C[C@H]2O)OC(C)[C@H]1OC1OC(CO)[C@@H](O)[C@@H](O)[C@@H]1O` (some centres undefined): the survival in assay [3] is 0.333 (inactive).

Regarding `O=c1cccc2n1CC1CNC[C@@H]2C1`, the survival in assay [3] was 9 (inactive). Further, in assay [2], the parasite load remaining was 70.3% (inactive) and the viability turned out to be 77.8%.

Consider `CCN1C[C@]2(COC)CC[C@H](O)C34C5C[C@@H]6C(OC)C[C@@](O)(C5[C@H]6OC(C)=O)[C@@H](CC32)[C@@H]14` (some centres undefined), for which the survival in assay [3] is 21.1 (inactive).

Regarding `COc1ccc(C(=O)OC2C[C@H]3CC[C@@H](C2)N3C)cc1OC` (some centres undefined), in assay [3], the survival was 13.3 (inactive). Besides, in assay [2], the parasite load remaining is 68.2% (inactive) and the viability was 77.3%.

Take `[Cl-].[Cl][Pt].[NH2-].[NH2-].c1ccncc1`: in assay [5], the inhibition was -3% (inactive). Besides, the fluorescence ratio (interference) in assay [6] is 0.9 (inactive).

For the molecule `N/C(=N\[N+](=O)[O-])N/N=C\c1ccc(-c2cccc([N+](=O)[O-])c2)o1`, in assay [2], the parasite load remaining is 33.3% (inactive) and the viability amounted to 91.9%.

For `O=S(=O)(c1c(O)c(Cl)cc(Cl)c1Cl)c1c(O)c(Cl)cc(Cl)c1Cl`, in assay [2], the parasite load remaining was 27.4% (inactive) and the viability came out at 70.9%.

As to `NS(=O)(=O)c1ccc(-c2ccc(C=C3C(=O)NC(=S)NC3=O)o2)cc1`, in assay [7], the liver cell % of control was determined as 102% and the parasite % of control was 96.9% (inactive).

(Values after PubChem BioAssay.)
